# In paper PMC4552634, “A New Set of Chemical Starting Points with Plasmodium falciparum Transmission-Blocking Potential for Antimalarial Drug Discovery” (PLoS ONE, 2015):
# Like-named read-outs stand apart in the source and are kept apart here. About 3,200 (25%) of roughly 13,000 compounds showed an effect of 50% or more. The list shows a part of the results.
# Test system: P. falciparum stage V gametocytes
# Set-up: BacTiter-Glo ATP luminescence viability of purified stage V gametocytes in 384-well plates, per cent inhibition versus DMSO
# Settings: 48 h, 5 µM, inhibitor
Structure (SMILES),% Inhibition [%],% Inhibition (% Inhibition) [%]
COc1ccc(CCN(C)CCOc2ccc(NC(=O)c3cc(SC)cc4c(=O)c5ccccc5[nH]c34)cc2)cc1OC [TCMDC-131957],24.55,–
FC(F)(F)c1ccc2[nH]c(-c3ccc(-c4ccc(CNCC5CCCO5)cc4)cc3)nc2c1.O=C(O)C(F)(F)F (stereo not shown) [TCMDC-133096],-14.34,–
CN(C)CCCOc1ccc(CN2CC[C@H](NC(=O)c3ccc(Cl)c(Cl)c3)C2)cc1Br [TCMDC-140283],16.89,–
Cc1nc(N)nc(N)c1CCCOc1cccc(Cl)c1 [TCMDC-138067],-4.32,–
Clc1cccc(C=NNc2nc(Nc3ccccc3)nc(Nc3ccccc3)n2)c1 [TCMDC-125798],24.55,–
COCCNc1nc(N2CCC(CNC(=O)c3ccc(-c4ccc(C(=O)N(C)C)cc4C)cc3)CC2)nc2cc(OC)c(OC)cc12 [TCMDC-138729],5.197,–
COc1cc2ncnc(Nc3ccc(OCc4ccccc4Br)c(Cl)c3)c2cc1OC [TCMDC-131913],20.89,–
Nc1nc(-c2ccccn2)nc(-n2nc(-c3cccc(C(F)(F)F)c3)cc2N)n1 [TCMDC-134026],76.36,–
CC(C)C(C(=O)n1cc2c(ccc3nc(N)nc(N)c32)n1)C(C)C [TCMDC-137334],-12.47,–
COc1cc(NC(=O)N2CCOC(CCN3CCC4(CCc5ccccc54)CC3)(c3ccc(Cl)c(Cl)c3)C2)cc(OC)c1 (stereo not shown) [TCMDC-135338],-0.7672,–
CS(=O)(=O)NCCCNCc1cccc(-c2csc(-c3nc4ccccc4[nH]3)c2)c1 [TCMDC-133089],-10.78,–
CCOC(=O)N[C@@H]1CN[C@@H](C#Cc2cc3c(Nc4ccc(OCc5cccc(F)c5)c(Cl)c4)ncnc3s2)C1 [TCMDC-135402],-37.93,–
NC(N)=Nc1nc(-c2cccc(NC(=O)NCC(c3ccccc3)c3ccccc3)c2)cs1 [TCMDC-139555],-30.72,–
S=C(NCCc1ccc(Cl)cc1)NC1CCC(CN2CCC(c3c[nH]c4ccccc34)CC2)CC1 (stereo not shown) [TCMDC-140183],–,98.47
CN1CCC(N2CCN(c3ccc4c(=O)nc(CCc5cccc(F)c5F)n(CC(=O)N(C)Cc5ccc(-c6ccc(C(F)(F)F)cc6)cc5)c4n3)CC2)CC1 [TCMDC-136512],105.9,–
COc1ccc(Cn2c(=O)[nH]c3cc(C(=O)NC4CCN(Cc5ccccc5)CC4)ccc3c2=O)cc1 [TCMDC-123588],-15.29,–
Cc1cccc(CN2CCC(C(=O)Nc3ccc(-c4nc5ccccc5[nH]4)cc3)CC2)n1 [TCMDC-124614],-28.63,–
COc1ccc(CN2CCCC(Nc3ccc(F)c(F)c3)C2)c(O)c1 (stereo not shown) [TCMDC-124607],5.364,–
CO/C(=C\C=C\c1cc2cc(Cl)c(Cl)cc2[nH]1)C(=O)NC1CC2CCC(C1)N2C (stereo not shown) [TCMDC-139038],73.28,–
Cc1[nH]c(C)c(-c2ccc(Oc3cccc(OC(F)(F)F)c3)cc2)c(=O)c1Cl [TCMDC-137389],30.57,–
COc1ccc(-c2cnc(N)c(-c3ccc(C(N)=O)cc3)c2)cc1OC [TCMDC-133349],67.55,–
COc1ccc(C(=O)C2CC2CN2CC=C(c3c[nH]c4ccc(OC)nc34)CC2)cc1 (stereo not shown) [TCMDC-136873],84.74,–
c1ccc(COc2ccc(Nc3ncnc4ccc(-c5ccc(CN6CCSCC6)o5)cc34)cc2)cc1 [TCMDC-138242],13.7,–
CS(=O)(=O)CCNCc1cccc(-c2cc3c(Nc4ccc(OCc5cccc(F)c5)c(Cl)c4)ncnc3s2)c1 [TCMDC-134654],-64.99,–

Structure (SMILES),% Inhibition [%],% Inhibition (% Inhibition) [%]
Cc1occc1C(=O)Nc1nc(-c2ccccn2)nc2ccsc12 [TCMDC-135244],130.5,–
O=C(NCc1ccco1)c1ccc(S(=O)(=O)c2ccc(Cl)cc2)cc1 [TCMDC-124393],65.45,–
CN(C)c1ccc(C2c3nc[nH]c3CCN2C(=O)Nc2cccc([N+](=O)[O-])c2)cc1 (stereo not drawn) [TCMDC-141569],12.33,–
CN1CCC(Oc2ccc(CN3CC[C@H](NC(=O)c4ccc(F)c(F)c4)C3)c3ccccc23)C1 (stereo partly shown) [TCMDC-135278],72.64,–
CCN(CC)CCOc1ccc(C(O)(C#CC(O)(c2ccccc2)c2ccc(OCCN(CC)CC)cc2)c2ccccc2)cc1 (stereo not shown) [TCMDC-137197],109.6,–
Cc1ccc(-c2cncc(-c3cc(NC4CCN(Cc5ccccc5)CC4)nc(-c4ccccc4)n3)c2)cc1 [TCMDC-125588],17.17,–
S=C(NCCc1ccc(Cl)cc1)NC1CCC(CN2CCC(c3c[nH]c4ccccc34)CC2)CC1 (stereo not shown) [TCMDC-140201],–,56.68
O=C(CCc1cnc[nH]1)Nc1ccc(-c2ccc(-c3nc4ccccc4[nH]3)cc2)cc1 [TCMDC-132156],-24.85,–
Cc1ccccc1NC(=O)C1CSCN1C(=O)OCc1ccccc1 (stereo not drawn) [TCMDC-125742],-21.88,–
Nc1nc(Cc2ccc(Cl)cc2)nc(Cc2ccc(Cl)cc2)n1 [TCMDC-137497],78.01,–
CCN(CC)C(=NC(=N)Nc1ccc(Cl)cc1)NCCCCCCCCNC(=NC(=N)Nc1ccc(Cl)cc1)N(CC)CC [TCMDC-131812],116.8,–
O=C(CCN1CCCCC1)Nc1ccc(Nc2nccc(NCC(O)c3ccccc3)n2)cc1 (stereo not shown) [TCMDC-136464],-29.58,–
Brc1cc2c(cc1C=NNc1nc(Nc3ccccc3)nc(Nc3ccccc3)n1)OCO2 [TCMDC-124195],14.96,–
Cc1cc(Cl)ccc1NC(=O)NCCCCCN1CCC(c2c[nH]c3ccccc23)CC1 [TCMDC-139168],-22.23,–
O=C(/C=C/c1ccc(Cl)c(Cl)c1)N1CCC(CN2CCC(c3c[nH]c4ccccc34)C(O)C2)CC1 (stereo not drawn) [TCMDC-139825],-12.75,–
CC(C)COc1ccc(Cl)cc1Cc1ccc(-c2nc3ccc(CCN(C)C)cc3[nH]2)o1 [TCMDC-136891],30.85,–
Cc1cc(NC2CCCC2)nc(Nc2ccccc2)n1 [TCMDC-133459],-35.61,–
CN(C)CCOc1cc(O)c2c(c1)OC(C)(C)C=C2c1cccs1 [TCMDC-131331],-14.82,–
Cc1cc(N2CCC(NS(=O)(=O)c3ccc(F)cc3)CC2)nc(Nc2cccc(C#N)c2)n1 [TCMDC-134214],18.32,–
CCCCCN1CCCC(CNS(=O)(=O)c2ccc(C(=O)Nc3ccc(C(F)(F)F)cc3)cc2)C1 (stereo not drawn) [TCMDC-133679],-5.047,–
CN1CCN(CC(=O)Nc2ccc(-c3ccc(-c4nc5ccccc5[nH]4)cc3)cc2)CC1 [TCMDC-136979],-9.366,–
CC(C)N1CCC(N(Cc2ccc(-c3ccc(C(F)(F)F)cc3)cc2)C(=O)Cn2c(CCc3cccc(F)c3F)cc(=O)c3cn(C)nc32)CC1 [TCMDC-136048],117.7,–
Cc1cc(N[C@@H](CC(C)C)C(=O)NCc2cccc(F)c2)nc(NCC2CCCCC2)n1 [TCMDC-134916],-56.42,–
O=C(NC1CCC(CN2CCC(c3c[nH]c4ccccc34)CC2)CC1)c1ccc(-c2ccccc2[N+](=O)[O-])o1 (stereo not drawn) [TCMDC-140295],-19.57,–

Structure (SMILES),% Inhibition [%],% Inhibition (% Inhibition) [%]
CN(C)c1cccc2c1nc(-c1ccco1)n2CC1CCCN1 (stereo not drawn) [TCMDC-133408],-1.299,–
O=C(/C=C/c1ccc(Cl)c(Cl)c1)NCCCCCN1CCC(NC(=O)NC2CCCC2)CC1 [TCMDC-135699],-68.94,–
CCn1ncc2c(N3CCCC3=O)cc(C(=O)N[C@@H](Cc3ccccc3)[C@H](O)CNC(C)(C)c3cccc(C(F)(F)F)c3)cc21 [TCMDC-135064],21.85,–
O=C(Cc1ccc(Nc2nccc(Nc3cccc4[nH]ncc34)n2)cc1)Nc1ccc(C(F)(F)F)cc1 [TCMDC-136243],0.831,–
NCc1ccc(-c2cccc(CNC3CCN(Cc4ccccc4)CC3)c2)cc1 [TCMDC-140478],84.33,–
CN1CCCC1CCNc1ncc2c(-c3ccc(NC(=O)Nc4cc(C(F)(F)F)ccc4F)cc3)nn(C)c2n1 (stereo not shown) [TCMDC-141584],59.4,–
Cn1c(NC2CCN(CC3CCN(C(=O)/C=C/c4ccc(Cl)c(Cl)c4)CC3)CC2)nc2ccccc21 [TCMDC-140340],94.55,–
O=S(=O)(Nc1ccc(CCN2CCC(N3CCCCC3)CC2)cc1)c1ccc(Cl)cc1 [TCMDC-134078],45.94,–
CCc1ccc2nc(-c3ccc(F)cc3)nc(SCC(=O)Nc3sc(C)c(C)c3C#N)c2c1 [TCMDC-125430],16.25,–
CN1CCC(NCc2ccc(-c3ccc(S(=O)(=O)NCc4ccccc4)c(F)c3)cc2)CC1 [TCMDC-132235],73.08,–
Cc1cccc(-c2ccc(NC(=O)Nc3ccc4nccc(N5CCN(C)CC5)c4c3)cc2C)n1 [TCMDC-139353],26.78,–
Cc1c(Cn2ncc(N3CC(C)NC(C)C3)c(Cl)c2=O)cccc1NC(=O)Nc1ccc(-c2ccccc2)cc1 (stereo not drawn) [TCMDC-141936],-6.259,–
O=C(NC1CCCCC1)N(Cc1cccc(-c2cccc(CNC3CCCC3)c2)c1)C1CCN(Cc2ccccc2)CC1 [TCMDC-140630],102.1,–
N#Cc1ccc2nc(-c3cc(-c4cccc(F)c4)cnc3N)[nH]c2c1 [TCMDC-133133],-54.5,–
O[C@H](c1cc(C(F)(F)F)nc2c(C(F)(F)F)cccc12)[C@@H]1CCCCN1 [TCMDC-123920],23.74,–
COc1ccc(Nc2ncc3c(-c4cccc(NC(=O)Cc5ccc(O)cc5)c4)c[nH]c3n2)cc1OC [TCMDC-135248],-43.02,–
CCN1CCC(N2CCC(n3c(C)nc4cc(C(F)(F)F)ccc43)CC2)CC1 [TCMDC-124671],0.4186,–
COc1ccc2ccccc2c1CCCCN1CCN(CC(c2ccc(F)cc2)N2CCN(C3CCCC3)CC2)CC1 (stereo not drawn) [TCMDC-135865],-18.03,–
CCNc1cc(C(=O)N[C@@H](Cc2ccccc2)[C@H](O)CNC2C3CC4CC(C3)CC2C4)cc(N2CCCCS2(=O)=O)c1 (stereo partly shown) [TCMDC-135424],38.6,–
COc1ccccc1N1CCN(C(C(=O)NCc2ccc3c(c2)OCO3)c2ccc3c(c2)OCCCO3)CC1 (stereo not shown) [TCMDC-135675],-10.78,–
CC(C)CNC(=O)c1cncc(-c2cccc(CNC3Cc4ccccc4C3)c2)c1 [TCMDC-134219],-68.65,–
COc1ccc2ncc(F)c(CCN3CC(O)C(CNCc4ccc5oc(=O)ccc5c4)C3)c2n1 (stereo not shown) [TCMDC-136499],11.09,–
